Drawing on ChEMBL document CHEMBL1961873, “Compounds: GSK PKIS; Assays: Nanosyn kinase panel” (2012), this text covers inhibition for 34 compounds.

By inhibition is commonly meant the change of the read-out against control, counted positive when it falls.

For one assay, the target named is Tyrosine-protein kinase Srms (Homo sapiens) (UniProt Q9H3Y6). Conditions: at 0.1 µM.
Sequence of Tyrosine-protein kinase Srms (Homo sapiens) (Q9H3Y6 whole entry): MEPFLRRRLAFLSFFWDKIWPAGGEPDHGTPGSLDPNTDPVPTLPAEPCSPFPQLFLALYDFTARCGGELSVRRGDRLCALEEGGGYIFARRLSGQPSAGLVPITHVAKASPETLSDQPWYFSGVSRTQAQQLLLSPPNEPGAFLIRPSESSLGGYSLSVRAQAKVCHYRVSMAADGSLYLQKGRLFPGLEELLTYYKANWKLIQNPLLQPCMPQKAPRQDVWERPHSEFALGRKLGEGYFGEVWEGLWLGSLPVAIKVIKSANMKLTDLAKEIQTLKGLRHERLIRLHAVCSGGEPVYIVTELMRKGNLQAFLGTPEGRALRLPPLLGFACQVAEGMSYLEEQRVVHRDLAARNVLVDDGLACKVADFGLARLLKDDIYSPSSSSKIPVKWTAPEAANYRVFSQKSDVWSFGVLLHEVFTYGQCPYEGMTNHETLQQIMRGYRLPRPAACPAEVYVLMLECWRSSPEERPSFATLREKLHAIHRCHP
As for `Oc1cccc(-c2nc(-c3ccccc3)[nH]c2-c2ccncc2)c1`, the inhibition worked out at 3.43%.
On the same count and under the same terms, the same measure for `Nc1ccc(C#Cc2cncnc2Nc2ccc(OCc3cccc(F)c3)c(Cl)c2)cc1`: -2.09%; for `NS(=O)(=O)c1ccc(NC=C2C(=O)Nc3ccc4ncsc4c32)cc1`: -1.05%; for `NS(=O)(=O)c1ccc(-c2cc3ccncc3cc2OCc2ccccc2)cc1`: 0.62%.
On the same count and under the same terms, as for `Cc1cc(O)cc(C)c1/C=C/c1cncc(C(=O)N(C)C)c1`, the figure is 0.98%; as for `c1ccc(Nc2ncc(-c3ccccc3)o2)cc1`, 0.17%.
Still for that read-out and setting: as for `COc1cccc(-n2nc(C)c3c(N/N=C(\C)c4ccncc4)ncnc32)c1`, the figure is 0.84%; as for `NC(=O)c1sc(-n2cnc3ccccc32)cc1OCc1ccccc1Br`, -2.72%; as for `CCOc1nccc2c1nc(-c1nonc1N)n2CC`, 3.59%.
As to `CN(C)CCCn1c(-c2nonc2N)nc2cnccc21`, the inhibition is -0.98%.
For the compound `NC(=O)c1cccc(Nc2nccc(Nc3cccc(F)c3)n2)c1`, the inhibition worked out at 1.56%.
With `COC(=O)c1ccc2c(c1)C(=Cc1cc(Br)c(O)c(Br)c1)C(=O)N2`, the inhibition was 30.9%.
Same read-out and setting: as for `FC(F)(F)c1ccc(-c2nn3ncccc3c2-c2ccnc(Nc3ccc4c(c3)OCCO4)n2)cc1`, the figure is 8.49%; as for `COc1cc(/C=N/Nc2ncnc3c2cnn3C(C)C)ccc1O`, 1.16%.
In the case of `COC(=O)c1cncc(/C=C/c2c(C)cc(O)cc2C)c1`, the inhibition is 0.39%.
On to `COc1cc2ncn(-c3cc(OCc4ccccc4S(C)(=O)=O)c(C#N)s3)c2cc1OC`, for which the inhibition is 2.07%.
Take `Cc1ccc2c(-c3ccnc(Nc4ccc5c(c4)OCCO5)n3)c(-c3ccc(C(F)(F)F)cc3)nn2n1`: the inhibition is -0.03%.
`Cc1ccc(Nc2ccnc(Nc3cccc(C(N)=O)c3)n2)cc1O`: the inhibition came out at 10.8%.

For another assay the target is unchanged. The settings on record: at 1 µM.
For `[O-][S+]1CCN(Cc2ccc(-c3ccc4ncnc(Nc5ccc(OCc6ccccc6)c(Cl)c5)c4c3)o2)CC1`, the inhibition was -2%.
Regarding `C[C@@H](Oc1cc(-n2cnc3ccc(OCC4CCN(C)CC4)cc32)sc1C(N)=O)c1ccccc1C(F)(F)F`, the inhibition is 2.5%.
With `O=S(=O)(CCOCc1ccc(-c2ccc3ncnc(Nc4ccc(OCc5cccc(F)c5)c(Cl)c4)c3c2)o1)c1ccccc1`, the inhibition is -2.52%.
On the same count and under the same terms, as for `CCn1c(-c2nonc2N)nc2ccc(F)cc21`, the figure is -0.49%.
For `CC(C)c1ccc(Nc2nccc(-c3cnn4ncccc34)n2)cc1`, the inhibition turned out to be 3.15%.
On the same count and under the same terms, the same measure for `CN(c1ccc(NC(=O)Nc2ccc(OC(F)(F)F)cc2)cc1)c1ccnc(Nc2cccc(S(N)(=O)=O)c2)n1`: 14.3%.
Same read-out and setting: as for `NS(=O)(=O)c1ccc(N/N=C2\C(=O)Nc3ccc(Cl)cc32)cc1`, the figure is 0.2%.
As for `COc1cccc(-n2ncc3c(N/N=C/c4ccc(S(C)(=O)=O)cc4)ncnc32)c1`, the inhibition came out at 17.8%.
Take `CC(C)c1ccc2c(c1)NC(=O)/C2=N/Nc1ccc(S(N)(=O)=O)cc1`: the inhibition worked out at 0.2%.
In the case of `Cc1cc(Cl)cc2c1NC(=O)C2=NNc1ccc(S(N)(=O)=O)cc1`, the inhibition is -2.07%.
For `c1ccc(Cc2nc3ccc(Nc4ncnc5ccccc45)cc3[nH]2)cc1`, the inhibition was -2.82%.
As for `N#Cc1c(NC(=O)c2ccccc2F)sc2c1CCCC2`, the inhibition amounted to 1.79%.
With `CN(C)c1cc2c(Nc3ccc4c(cnn4Cc4ccccc4)c3)ncnc2cn1`, the inhibition amounted to 1.29%.
Still for that read-out and setting: the same measure for `Nc1nccc(-c2c(-c3ccc(F)cc3)ncn2CCCN2CCOCC2)n1`: 1.12%.
Same read-out and setting: as for `Cc1ccc(NC(=O)CC2CC2)cc1-c1ccc(C(=O)NCC2CC2)cc1`, the figure is 5.61%; as for `CCn1c(-c2nonc2N)nc2c(C#CC(C)(C)O)nc(OCCNC)cc21`, -2.34%.
`Oc1cccc(-c2nc(-c3ccccc3)[nH]c2-c2ccncc2)c1`: the inhibition is 8.65%.
As to `Nc1ccc(C#Cc2cncnc2Nc2ccc(OCc3cccc(F)c3)c(Cl)c2)cc1`, the inhibition is -0.77%.
On to `NS(=O)(=O)c1ccc(NC=C2C(=O)Nc3ccc4ncsc4c32)cc1`, for which the inhibition came out at 0.07%.
The same measure, in the same setting: as for `NS(=O)(=O)c1ccc(-c2cc3ccncc3cc2OCc2ccccc2)cc1`, the figure is 1.62%; as for `Cc1cc(O)cc(C)c1/C=C/c1cncc(C(=O)N(C)C)c1`, 1.27%; as for `c1ccc(Nc2ncc(-c3ccccc3)o2)cc1`, 2.19%.
`COc1cccc(-n2nc(C)c3c(N/N=C(\C)c4ccncc4)ncnc32)c1`: the inhibition came to 2.72%.
The same measure, in the same setting: as for `NC(=O)c1sc(-n2cnc3ccccc32)cc1OCc1ccccc1Br`, the figure is -2.44%; as for `CCOc1nccc2c1nc(-c1nonc1N)n2CC`, 5.69%; as for `CN(C)CCCn1c(-c2nonc2N)nc2cnccc21`, -4.16%.
With `NC(=O)c1cccc(Nc2nccc(Nc3cccc(F)c3)n2)c1`, the inhibition stood at 5.6%.
Take `COC(=O)c1ccc2c(c1)C(=Cc1cc(Br)c(O)c(Br)c1)C(=O)N2`: the inhibition amounted to 75.9%.
Take `FC(F)(F)c1ccc(-c2nn3ncccc3c2-c2ccnc(Nc3ccc4c(c3)OCCO4)n2)cc1`: the inhibition was determined as 8.73%.
